Test results: PubChem BioAssay (Tox21)
Results filed as inconclusive are left out. Unmarked numbers belong to inactive results. Calls follow the shape of the dose curve; as a rule, active = well fitted cell-killing curve with a large enough effect in the repeat runs; inconclusive = weak or mixed curves; inactive = no such curve, though single readings can be large or run the other way.

test: qHTS assay to identify small molecule agonists of the peroxisome proliferator-activated receptor delta (PPARd) signaling pathway - cell viability counter screen (AID 743211); conditions: PPARd-bla HEK293H viability, CellTiter-Glo luminescence, 17 h; series mostly up to 62.6 µM; activity change, negative = cytotoxicity: at the top concentration; also: nearly all actives have a fitted effect of over 55% in size
Summary of the method: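 Tox21 library compounds, delivered in DMSO, were incubated 17 h with PPARd-bla HEK293H cells; cytotoxicity was taken from CellTiter-Glo luminescence read 30 min after reagent addition.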
% is scaled to controls: 0 for no effect and ±100 for the full control effect.

SMILES | activity change, negative = cytotoxicity
CC(=O)Nc1cccc(N)c1 | -5.29% [at 81.1 µM]
CC(C)(C)N | 10.4%
Cc1cc(C)n(CO)n1 | -1.53%
O=C(O)CCc1nc2ccccc2[nH]1 | 3.89%
CC(C)(C)NCC(O)COc1ccc(NC(=O)NC2CCCCC2)cc1 (centres undefined) | -8.63%
CCCCCCCCCCCCCCCCCCCl | 0.407% [at 5.95 µM]
O=C(c1ccc(Cl)cc1)c1ccc(Cl)cc1 | -3.35%
CCC(C)C1N=C(C)C(C)S1 (centres undefined) | 0.772%
CC(C)C/C=C(\C=O)c1ccccc1 | 2.91%
N#Cc1ccc(CC(=O)c2cccc(C(F)(F)F)c2)cc1 | -3.92%
O=S(=O)(O)c1cc(Cl)c(Cl)cc1Cl | 0.388%
CCCc1nc(C)c2c(=O)[nH]c(-c3cc(S(=O)(=O)N4CCN(CC)CC4)ccc3OCC)nn12 | 1.78%
CS(C)=O | 9.21%
CCOc1ccc2c(c1)C(C)CC(C)(C)N2 (centres undefined) | 7.34%
O=P(c1ccccc1)(c1ccccc1)c1ccccc1 | 0.417%
CCCC(=O)OCc1ccccc1 | 5.7%
Cc1ccc(NC=O)c(C)c1 | 7.77%
CCC1=C(C)CN(C(=O)NCCc2ccc(S(=O)(=O)NC(=O)NC3CCC(C)CC3)cc2)C1=O (centres undefined) | 5.89%
COc1cc(C)c(Cc2cnc(N)nc2N)cc1OC | 4.6%
CCCCOC(=O)C(C)Oc1ccc(Oc2ccc(C(F)(F)F)cn2)cc1 (centres undefined) | -0.649%

SMILES | activity change, negative = cytotoxicity
C=CC(C)(O)CC/C=C(/C)CCC=C(C)C (centres undefined) | -10.2%
CC(=O)c1cccnc1 | 16.6%
CCCCCO | -0.359%
O=c1[nH]nc(-c2ccc([N+](=O)[O-])o2)o1 | -4.62%
Clc1cccc(C(c2ccc3nc[nH]c3c2)n2ccnc2)c1 (centres undefined) | 3.52%
O=C(O)c1ccncc1 | -4.62% [at 81.1 µM]
Cc1c(Nc2ncccc2C(=O)O)cccc1C(F)(F)F | -17.1%
CC1=C(C)C(=O)C(C(CCCCCC(=O)O)c2ccccc2)=C(C)C1=O (centres undefined) | -0.359%
O=[N+]([O-])c1ccccc1CCO | -0.718% [at 81.1 µM]
O=c1[nH][nH]c2ccccc12 | -0.565% [at 81.1 µM]
CCc1c(C)[nH]c2c1C(=O)C(CN1CCOCC1)CC2 (centres undefined) | 0.234%
Cc1nc(C)c(C)nc1C | 4.52%
CCCCCCCCCCCCN1CCOCC1 | 1.74%
O=Cc1ccc([N+](=O)[O-])cc1 | 2.64% [at 81.1 µM]
C=CCCC | -8.24% [at 81.1 µM]
C1CCN(CN2CCCCC2)CC1 | 3.14%
CC(C)=CCC/C(C)=C/C=N/O | -19.9%
Cc1ccccc1CCO | 0.033%
OCCCO | 3.85% [at 81.1 µM]
